Assay outcomes deposited in PubChem BioAssay by several laboratories.
Shown are actives, neighbours in structure and some others; about 2.4% of the full set was active somewhere.
PfGluPho inh: PfG6PD (Plasmodium falciparum) enzyme inhibition | PfGluPho enzyme, NADPH resazurin-diaphorase fluorescence | inhibition, % at 20 µM | hit rate 0.78% among 350,000 | AID 504690;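 active = inhibition reaching at least a set limit at 20 µM in the primary screen, cut at about 59% in these data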;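 note: 0% = DMSO wells with substrate and 100% = DMSO wells lacking glucose-6-phosphate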
APOBEC3A inh: blocks human APOBEC3A ssDNA deamination; hit rate 0.41% among 330,000; inhibition, % at 20 µM; recombinant A3A, FAM/TAMRA ssDNA deamination fluorescence; AID 493011; P31941;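 active = at least 40% inhibition at 20 µM here, with at most 30% in a related deaminase screen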;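 note: plate controls were A3A with DMSO for no effect and wells lacking A3A enzyme for full effect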
APOBEC3G inh: blocks human APOBEC3G single-stranded DNA deamination; recombinant A3G, ssDNA deamination FAM/TAMRA fluorescence; inhibition, % at 20 µM; hit rate 0.28% among 330,000; AID 493012;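 active = inhibition of at least 40% at 20 µM, with no more than 30% in the related APOBEC3A deaminase screen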;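 note: plate controls were DMSO wells with A3G for no effect and wells lacking A3G enzyme for full effect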
Target sequence (Q9HC16 whole entry, looked up): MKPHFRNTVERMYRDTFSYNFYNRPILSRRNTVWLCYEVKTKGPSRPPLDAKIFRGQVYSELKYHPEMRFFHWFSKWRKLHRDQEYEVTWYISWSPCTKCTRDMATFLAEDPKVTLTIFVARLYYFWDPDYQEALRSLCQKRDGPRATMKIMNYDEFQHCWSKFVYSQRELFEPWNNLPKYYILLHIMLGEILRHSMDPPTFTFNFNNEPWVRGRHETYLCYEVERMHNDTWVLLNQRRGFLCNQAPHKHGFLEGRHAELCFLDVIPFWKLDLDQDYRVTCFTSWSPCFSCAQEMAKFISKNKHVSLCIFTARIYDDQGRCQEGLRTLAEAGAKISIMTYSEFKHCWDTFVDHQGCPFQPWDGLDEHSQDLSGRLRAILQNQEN
CR mimetic SO: yeast age-related superoxide inhibition as caloric restriction mimetic; S. cerevisiae aged cells, superoxide DHE fluorescence; hits give low values; superoxide response (% of plate mean), % at 10 µM; hit rate 0.18% among 330,000;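 active = superoxide response under a set limit, about three screen SD below normal, cut at about 65% in these data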;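 note: yeast aged for seven days with compound at 30 °C before DHE staining; 100% = average MFI of all compound-treated wells on the plate with controls excluded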
PfM18AAP inh: PfM18AAP enzyme inhibition; recombinant PfM18AAP, H-Glu-NHMec fluorogenic cleavage; hit rate 1.2% among 290,000; AID 1822; inhibition, % at 7.35 µM;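 active = inhibition above the campaign mean inhibition over all tested compounds plus 3 SD, cut at about 28% in these data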;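 note: 0% = plate median of test compound wells and 100% = 2 mM ZnCl2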
CR mimetic CP: yeast aging superoxide inhibition, cherry pick confirmation. shares compounds with CR mimetic SO. S. cerevisiae aging, superoxide DHE fluorescence; hits give low values. superoxide response (% of plate), % at 10 µM. hit rate 1% among 850. AID 434994;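 active = superoxide signal below 65% of the plate average of sample wells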;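 note: cells aged with compound for 7 days at 30 degrees C before staining; 100% equals mean DHE fluorescence of all compound wells on the plate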
DHE counter: compound alters DHE oxidation or fluorescence in yeast. shares compounds with CR mimetic SO. S. cerevisiae BY4741, flow cytometry; hits give low values. fluorescence response, % at 10 µM. 850 tested, under 10 active. AID 435000;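 active = fluorescence response below 15%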;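 note: percent of the mean fluorescence averaged over all compound wells on the plate; lower means stronger quenching of DHE signal or ROS scavenging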
* marks the source's active call; other numbers are inactive results; . = not tested or not shown.

SMILES	PfGluPho inh	APOBEC3A inh	APOBEC3G inh	CR mimetic SO	PfM18AAP inh	CR mimetic CP	DHE counter
Cc1ccc(C(=O)O)cc1S(=O)(=O)N1CCCC1	-4	0	-6	108	-3	104	107
c1ccc(-c2cccc(-c3ccccn3)n2)nc1	-35	-5	-6	63*	8	76	118
COc1cc([N+](=O)[O-])ccc1NC(=O)NCC1CCN(Cc2ccc(Cl)cc2)CC1	-2	-7	-6	30*	24	104	111
COc1ccc2cc(C(=O)N(C)CC(=O)Nc3ccccc3Br)ccc2c1	0	5	-7	118	.	.	.
Cc1cc(C)c(S(=O)(=O)Nc2ccc(O)cc2)c(C)c1	4	-1	0	94	-13	121	121
Cc1cc(Cl)ccc1NNC(=O)c1cccs1	13	-1	-3	96	18	.	.
CN1C(=O)CCC(CCC(=O)O)(c2ccccc2O)C1=O (stereo unspecified)	6	1	-8	63*	2	103	106
COc1cc(/C=C2\SC(=Nc3ccccc3)N(CCc3c[nH]c4ccccc34)C2=O)ccc1OC(C)C(=O)O (stereo unspecified)	-21	-1	-7	109	-1	.	.
CSc1ccccc1NC(=O)CSc1n[nH]c(N)n1	-2	-7	-4	113	2	.	.
COC(=O)C1CN(C(=O)C(C)Oc2ccccc2Cl)c2ccccc2O1 (stereo unspecified)	-3	-2	2	64*	-8	101	102
Cc1ccc(S(=O)(=O)N2CCC[C@H]2C(=O)NC2CCCCC2)cc1	-11	.	.	.	.	.	.
O=C1NC(Cc2ccccc2)c2nc3ccccc3c(=O)n2-c2cc(Cl)ccc21 (stereo unspecified)	.	-5	-8	102	.	.	.
Cc1cc(C)n(-c2ccc(F)cc2)c(=O)c1C#N	-5	2	-2	101	-1	.	.
COc1cc(OC)cc(C(=O)NNC(=O)C2CCCC2)c1	1	-1	-1	111	5	.	.
CC(=O)Nc1ccc(S(=O)(=O)N(C)Cc2cnn(C)c2)cc1	6	-1	-5	98	-15	.	.
COc1ccc(S(=O)(=O)N2CCN(CC(=O)NCCc3cccs3)CC2)cc1	-12	-5	9	111	.	.	.
O=C1COc2ccc(C(=O)NCc3ccc4c(c3)OCO4)cc2N1	-26	1	-1	64*	5	97	94
Nc1nc(SCc2ccc(Br)cc2)n[nH]1	1	-8	-10	49*	-13	102	92
CCOC(=O)C(C)Oc1ccc(NC(=O)C(Cl)Cl)cc1 (stereo unspecified)	0	-6	-6	93	1	.	.
COc1ccc(S(=O)(=O)Cc2ccc(C(=O)NC3CCCCCC3)o2)cc1	1	0	-1	105	4	.	.
O=C(NC1CCCC1)C1CCN(C(=O)c2ccc(Cl)cc2)CC1	-3	3	5	85	3	.	.
O=c1cc(-c2ccccc2)nc2cc(-c3ccc(Br)cc3)[nH]n12	-22	-1	-5	53*	-19	95	96
COc1cc(C(=O)NCCC(=O)NCCCN2CCCCC2C)cc(OC)c1OC (stereo unspecified)	-4	-2	-2	62*	6	123	112
CC1CCCCN1S(=O)(=O)c1ccc(C(=O)Nc2nnc(-c3ccco3)o2)cc1 (stereo unspecified)	-23	-1	-4	102	4	99	91
Cc1c(Cc2ccccc2)c(NCCN(C)C)n2c(nc3ccccc32)c1C#N	1	-2	-3	59*	-2	82	119
Cc1ccc(S(=O)(=O)N2C[C@]3(O)C[C@@H]4C(=O)N(c5ccccc5)C(=O)[C@@H]4C[C@]3(OC(=O)Nc3cccs3)C2)cc1	21	.	.	.	.	.	.
CSc1ncc(Cl)c(C(=O)Nc2ccccc2Br)n1	15	1	-5	103	-1	105	108
C[C@H]1CN([C@@H](C)CO)C(=O)CCCn2nncc2CO[C@H]1CN(C)C(=O)Cc1ccccc1	-3	.	.	.	.	.	.
COc1ccc(S(=O)(=O)Nc2ccc(S(=O)(=O)N(C)C)cc2)cc1[N+](=O)[O-]	-19	2	1	105	-12	.	.
CCCn1c2ccc(/C(C)=N\O)cc2c2cc(/C(C)=N/O)ccc21	46	-1	-3	112	6	104	90
